This is an account of results in PubChem BioAssay.

Test [1] in a line: optical density shifts of acrAB sulA E. coli – strain DRC41, OD650, 48 h, E. coli filamentation inducer project, primary screen (AID 1152).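 Also: E. coli MC1000 strain DRC41 lacking acrAB efflux pump and sulA.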 As to conditions: higher = more signal, called active from +8 up or from −8 down.
The nature of test [2]: probe aLefty1 binding on compound microarray – biochemical, small-molecule microarray, 635/667 nm fluorescence, primary screen (AID 1153).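 Also: score merges spot fluorescence with signal-to-noise ratio from the scanned slide images.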 As to conditions: higher = more signal.
The nature of test [3]: plasmodial surface anion channel blockers, osmotic lysis – cell-based, P. falciparum Indochina, OD700, 1 h, primary screen (AID 1154). The following applies: P. falciparum Indochina infected RBC osmotic lysis, higher = more signal, called active from +8 up or from −8 down.
A short description of test [4]: plasmodial surface anion channel blockers, osmotic lysis – cell-based, P. falciparum Indochina, OD700, 2 h, primary screen (AID 1155).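 Also: lysis reports solute entry through the parasite surface anion channel PSAC.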 The following applies: P. falciparum Indochina infected erythrocytes, higher = more signal, called active from +8 up or from −8 down.
A short description of test [5]: changes in parasitized red cell lysis, either direction – P. falciparum Indochina, OD700, 3 h, PSAC antagonist project, primary screen (AID 1156). As to conditions: P. falciparum-infected erythrocytes, osmotic lysis, higher = more signal, called active from +8 up or from −8 down.
Test [6] is described as follows: plasmodial surface anion channel blockers, osmotic lysis – cell-based, P. falciparum Indochina, OD700, 18 h, primary screen (AID 1157). The following applies: P. falciparum Indochina infected erythrocytes, osmotic lysis OD700, 18 h; higher = more signal, called active from +8 up or from −8 down.
A short description of test [7]: S6 kinase pathway phospho-S6 level changes – cell-based, A549, cytoblot, luminescence, serum-stimulated, primary screen (AID 1158).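 Also: serum-stimulated A549 lung adenocarcinoma cells; signal is phosphorylated S6 detected by cytoblot immunostaining with HRP secondary.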 As to conditions: 5 h, higher = more signal.
Test [8] deals with NADPH oxidase 2 (Homo sapiens) (UniProt P04839). Kind of test: compounds shifting NOX2 Amplex Red fluorescence – cell-based, HEK293-NOX2, PMA-stimulated, NOX inhibitor project, primary screen (AID 1159). Also: test concentration not given here. The following applies: 45 min, higher = more signal, called active from +8 up or from −8 down.
NADPH oxidase 2 (Homo sapiens), sequence (P04839 whole entry, looked up): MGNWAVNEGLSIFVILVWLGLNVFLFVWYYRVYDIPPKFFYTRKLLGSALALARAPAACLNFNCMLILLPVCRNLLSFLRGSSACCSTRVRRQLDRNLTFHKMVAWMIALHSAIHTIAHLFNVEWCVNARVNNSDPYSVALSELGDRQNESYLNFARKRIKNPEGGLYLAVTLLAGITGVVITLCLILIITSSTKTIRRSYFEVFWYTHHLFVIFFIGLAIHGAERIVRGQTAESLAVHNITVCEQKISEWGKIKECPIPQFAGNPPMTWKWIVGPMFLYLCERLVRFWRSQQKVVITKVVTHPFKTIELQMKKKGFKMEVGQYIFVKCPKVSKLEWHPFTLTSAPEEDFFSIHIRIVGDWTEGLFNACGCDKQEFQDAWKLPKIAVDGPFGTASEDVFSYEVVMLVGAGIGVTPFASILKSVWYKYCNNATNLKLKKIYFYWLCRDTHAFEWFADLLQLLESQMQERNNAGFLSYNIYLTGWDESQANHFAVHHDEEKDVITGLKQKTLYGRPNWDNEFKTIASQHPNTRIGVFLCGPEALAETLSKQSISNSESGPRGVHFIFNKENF
Test [9] deals with NADPH oxidase 4 (Homo sapiens) (UniProt Q9NPH5). Kind of test: compounds shifting NOX4 Amplex Red fluorescence – cell-based, HEK293-NOX4, tetracycline-induced, NOX inhibitor project, primary screen (AID 1160). As to conditions: HEK293-NOX4, Amplex Red H2O2 fluorescence, 45 min; higher = more signal, called active from +8 up or from −8 down.
NADPH oxidase 4 (Homo sapiens), sequence (Q9NPH5 whole entry, looked up): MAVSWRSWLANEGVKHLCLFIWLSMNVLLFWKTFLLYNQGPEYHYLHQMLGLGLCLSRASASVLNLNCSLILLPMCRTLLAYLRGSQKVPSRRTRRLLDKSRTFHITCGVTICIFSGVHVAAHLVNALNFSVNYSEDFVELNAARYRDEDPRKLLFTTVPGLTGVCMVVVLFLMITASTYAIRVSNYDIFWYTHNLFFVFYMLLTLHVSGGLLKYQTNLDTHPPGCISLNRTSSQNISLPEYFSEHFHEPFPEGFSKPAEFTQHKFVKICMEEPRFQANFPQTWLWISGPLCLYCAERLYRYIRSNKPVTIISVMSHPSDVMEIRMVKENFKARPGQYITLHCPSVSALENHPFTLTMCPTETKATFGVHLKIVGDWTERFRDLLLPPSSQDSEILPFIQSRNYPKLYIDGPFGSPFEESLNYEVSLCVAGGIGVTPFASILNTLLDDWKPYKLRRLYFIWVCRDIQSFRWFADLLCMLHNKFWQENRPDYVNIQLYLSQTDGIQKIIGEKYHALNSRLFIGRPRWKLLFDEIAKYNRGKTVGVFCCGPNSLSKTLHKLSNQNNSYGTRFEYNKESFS
For test [10], the target named is NADPH oxidase 5 (Homo sapiens) (UniProt Q96PH1). Kind of test: compounds shifting NOX5 Amplex Red fluorescence – cell-based, HEK293-NOX5, NOX inhibitor project, primary screen (AID 1161). The following applies: HEK293-NOX5, ionomycin, 45 min, higher = more signal.
NADPH oxidase 5 (Homo sapiens), sequence (Q96PH1 whole entry, looked up): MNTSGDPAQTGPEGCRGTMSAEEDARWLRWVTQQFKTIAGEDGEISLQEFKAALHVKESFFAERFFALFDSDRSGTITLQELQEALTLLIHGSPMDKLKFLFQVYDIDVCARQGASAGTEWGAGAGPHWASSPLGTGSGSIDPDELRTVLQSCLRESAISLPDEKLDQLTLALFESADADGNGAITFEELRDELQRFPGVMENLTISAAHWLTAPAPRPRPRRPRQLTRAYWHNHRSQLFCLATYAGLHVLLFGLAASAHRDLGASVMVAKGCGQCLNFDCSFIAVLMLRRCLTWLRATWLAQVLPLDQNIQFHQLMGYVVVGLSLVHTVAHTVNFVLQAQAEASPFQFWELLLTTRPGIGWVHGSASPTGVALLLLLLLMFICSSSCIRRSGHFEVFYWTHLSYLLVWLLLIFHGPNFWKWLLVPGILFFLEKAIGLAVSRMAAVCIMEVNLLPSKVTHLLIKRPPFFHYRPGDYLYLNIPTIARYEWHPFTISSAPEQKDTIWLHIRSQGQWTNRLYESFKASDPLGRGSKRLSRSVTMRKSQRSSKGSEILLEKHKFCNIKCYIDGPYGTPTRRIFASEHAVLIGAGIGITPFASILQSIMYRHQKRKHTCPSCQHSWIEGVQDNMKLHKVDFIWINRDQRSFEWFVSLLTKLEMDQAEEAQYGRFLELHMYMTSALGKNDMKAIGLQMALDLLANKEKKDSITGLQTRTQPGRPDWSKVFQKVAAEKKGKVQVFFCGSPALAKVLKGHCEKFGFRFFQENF
Test [11] in a line: compound effects on lung adenocarcinoma cell viability – A549, calcein-AM fluorescence, 48 h, basal, profiling panel (AID 1162). Also: test concentration not given here. As to conditions: higher = more signal.
Test [12] can be described thus: compound effects on differentiated 3T3-L1 adipocyte viability – cell-based, 3T3-L1 adipocytes, calcein-AM fluorescence, 48 h, basal, profiling panel (AID 1163). Also: test concentration not given here. The following applies: 3T3-L1 adipocytes viability, higher = more signal.
Test [13] in a line: compound effects on hepatocellular carcinoma cell viability – HepG2, calcein-AM fluorescence, 48 h, basal, profiling panel (AID 1164). Also: test concentration not given here. As to conditions: higher = more signal.
A short description of test [14]: compound effects on multiple myeloma cell viability – MM1S, calcein-AM fluorescence, 48 h, basal, profiling panel (AID 1165).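 Also: viability of MM1S multiple myeloma cells under basal unstimulated conditions; test concentration not given here.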 The following applies: higher = more signal.
Test [15] is described as follows: calcein-AM signal in unstimulated myeloma cells – cell-based, calcein-AM fluorescence, 48 h, PK04 Diversity Set, profiling panel (AID 1166).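 Also: cells grown under basal conditions without added stimulus; test concentration not given here.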 The following applies: RPMI8226 myeloma viability, higher = more signal.
The nature of test [16]: JC-1 mitochondrial signal, unstimulated HepG2 cells – cell-based, JC-1 fluorescence, 24 h, 100 nL compound, profiling panel (AID 1167). Also: test concentration not given here. As to conditions: HepG2 mitochondrial potential, higher = more signal.
Test [17] in a line: JC-1 mitochondrial signal, unstimulated adipocytes – cell-based, JC-1 fluorescence, 3T3-L1 adipocytes, 24 h, 100 nL compound, profiling panel (AID 1168). Also: test concentration not given here. As to conditions: JC-1 mitochondrial fluorescence, higher = more signal, called active from +8 up or from −8 down.
The nature of test [18]: JC-1 mitochondrial signal, unstimulated myeloma cells – cell-based, JC-1 fluorescence, RPMI8226, 24 h, 100 nL compound, profiling panel (AID 1169). Also: test concentration not given here. As to conditions: JC-1 mitochondrial potential fluorescence, higher = more signal.
Test [19] can be described thus: JC-1 mitochondrial signal, unstimulated MM1S myeloma – cell-based, JC-1 fluorescence, 24 h, 100 nL compound, profiling panel (AID 1170). Also: test concentration not given here. As to conditions: MM1S mitochondrial potential, higher = more signal.
Test [20] can be described thus: resazurin metabolic signal in A549 cells – cell-based, resazurin fluorescence, 24 h, PK04 Diversity Set, profiling panel (AID 1171). Also: test concentration not given here. The following applies: A549 viability, higher = more signal, called active from +8 up or from −8 down.

Active and inactive are the calls of the source.

For `C=CCNC(=O)[C@@H]1[C@H]2C(=O)O[C@H](c3ccccc3)[C@H](c3ccccc3)N2[C@H](c2ccccc2OCCO)[C@@]12C(=O)N(C(=O)OCCOC)c1ccccc12`, the z-score in test [1] is -0.91 (inactive); in [3], 2.92 (inactive); in test [4], 1.24 (inactive); in test [5], -0.693 (inactive); in [6], 1.05 (inactive); in [7], -0.458. Besides, the z-score in [8] is 1.88 (inactive); in test [9] it was -0.691 (inactive); in test [10] it was -0.1; in [11], -0.798; in [12] it was 0.955; in test [13] it was -1.69. Also, the z-score in test [14] was -2.24; in test [15] it was -3.37; in test [16] it was -0.186; in test [17], 0.149 (inactive); in test [18], -0.813; in test [19], -0.287. Also, in test [20], the z-score is -2.03 (inactive). Further, the composite z-score in [2] was determined as 0.238.
With `CNS(=O)(=O)c1ccc(C)cc1`, the z-score is 2.78 (inactive) in test [1]; -0.699 (inactive) in test [3]; -1.07 (inactive) in [4]; -0.886 (inactive) in test [5]; -2.23 (inactive) in test [6]; 0.929 in [7]. For the same compound, the z-score was 2.36 (inactive) in test [8]; 0.878 (inactive) in [9]; 0.669 in test [10]; 0.753 in test [11]; 0.451 in test [12]; 1.4 in test [13]. The z-score in test [14] is 0.269; in [15], 0.0427; in test [16], 0.384; in test [17], 1 (inactive); in test [18], -0.049; in test [19], 0.937. The z-score in [20] was -0.126 (inactive). The composite z-score in test [2] was -0.371.
For `C=C(COC)C(=O)CC[C@@H](OC(C)=O)c1ccc(CO)o1`, the z-score in test [1] is 0.0488 (inactive); in test [3], 0.116 (inactive); in [4] it was -0.47 (inactive); in [5] it was 0.195 (inactive); in [6], -0.38 (inactive); in [7], -0.142. The z-score was 0.663 (inactive) in test [8]; 0.0844 (inactive) in test [9]; 0.46 in test [10]; -0.97 in test [11]; 0.186 in test [12]; 0.473 in test [13]. Further, the z-score in test [14] is -0.0988; in test [15], -0.355; in test [16], -0.799; in test [17], 0.195 (inactive); in test [18], -0.548; in test [19] it was -0.066. Further, in test [20], the z-score is 0.188 (inactive). Also, the composite z-score in test [2] turned out to be 0.0371.
Consider `C=CCNC(=O)[C@@H]1[C@H]2C(=O)O[C@H](c3ccccc3)[C@H](c3ccccc3)N2[C@H](c2ccc(OCCO)cc2)[C@@]12C(=O)Nc1ccc(C#CCC(C(=O)OC)C(=O)OC)cc12`, for which the z-score in test [1] is 1.13 (inactive); in test [3] it was 5.24 (inactive); in [4], 1.59 (inactive); in [5], 1.28 (inactive); in test [6], 0.653 (inactive); in [7] it was -0.186. For the same compound, the z-score is 2.32 (inactive) in [8]; 0.186 (inactive) in [9]; 0.236 in test [10]; -0.305 in test [11]; 1.09 in [12]; 0.22 in [13]. For the same compound, the z-score in test [14] was -3.45; in test [15], -4.16; in [16], 0.644; in [17] it was 1.39 (inactive); in test [18], -0.907; in test [19], -1.63. The z-score in test [20] is 1.39 (inactive). In test [2], the composite z-score came out at 0.0973.
Take `COc1ccc([Si](C)(C)[C@@H]2[C@@H](CCO)O[C@]3(C(=O)N(Cc4ccc(N(C=O)c5ccccc5)cc4)c4ccccc43)[C@H]2C)cc1`: the z-score is -0.482 (inactive) in test [1]; 4.33 (inactive) in test [3]; 2.33 (inactive) in test [4]; 0.287 (inactive) in test [5]; 1.7 (inactive) in test [6]; 0.257 in test [7]. Moreover, the z-score in test [8] was 1.07 (inactive); in test [9], 1.52 (inactive); in [10] it was 2.89; in test [11] it was -0.844; in test [12], -0.193; in test [13], -3.46. The z-score in [14] is -1.94; in test [15], -3.9; in test [16] it was -0.164; in test [17] it was 0.21 (inactive); in test [18], -0.95; in [19], -1.26. In addition, in test [20], the z-score was -2.71 (inactive). The compound also displayed a composite z-score in test [2] of -0.06.
